Experimental data reported in PubChem BioAssay.
The source made the active and inactive calls. Rule as the data show it, unless noted: active = response above about 15%; inactive = the rest.

Molecular target: AP-2 complex subunit beta (Homo sapiens) (UniProt P63010)
Assay: inhibitors of arrestin peptide binding to AP2, pilot screen, biochemical, validation set, GST-AP2 beads, flow cytometry (AID 504541;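 active = inhibition above 54%, about 3 SD of non-fluorescent compounds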;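 also: AP2 carries R879A mutation and is captured from E. coli lysate; bead-bound FITC arrestin peptide fluorescence measuring arrestin peptide binding to AP2; 0% = DMSO wells and 100% = excess unlabeled arrestin peptide control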)
Conditions: FITC arrestin peptide, at 10 µM, hits give high values

AP-2 complex subunit beta (Homo sapiens), sequence (P63010 whole entry, looked up, one chain of several): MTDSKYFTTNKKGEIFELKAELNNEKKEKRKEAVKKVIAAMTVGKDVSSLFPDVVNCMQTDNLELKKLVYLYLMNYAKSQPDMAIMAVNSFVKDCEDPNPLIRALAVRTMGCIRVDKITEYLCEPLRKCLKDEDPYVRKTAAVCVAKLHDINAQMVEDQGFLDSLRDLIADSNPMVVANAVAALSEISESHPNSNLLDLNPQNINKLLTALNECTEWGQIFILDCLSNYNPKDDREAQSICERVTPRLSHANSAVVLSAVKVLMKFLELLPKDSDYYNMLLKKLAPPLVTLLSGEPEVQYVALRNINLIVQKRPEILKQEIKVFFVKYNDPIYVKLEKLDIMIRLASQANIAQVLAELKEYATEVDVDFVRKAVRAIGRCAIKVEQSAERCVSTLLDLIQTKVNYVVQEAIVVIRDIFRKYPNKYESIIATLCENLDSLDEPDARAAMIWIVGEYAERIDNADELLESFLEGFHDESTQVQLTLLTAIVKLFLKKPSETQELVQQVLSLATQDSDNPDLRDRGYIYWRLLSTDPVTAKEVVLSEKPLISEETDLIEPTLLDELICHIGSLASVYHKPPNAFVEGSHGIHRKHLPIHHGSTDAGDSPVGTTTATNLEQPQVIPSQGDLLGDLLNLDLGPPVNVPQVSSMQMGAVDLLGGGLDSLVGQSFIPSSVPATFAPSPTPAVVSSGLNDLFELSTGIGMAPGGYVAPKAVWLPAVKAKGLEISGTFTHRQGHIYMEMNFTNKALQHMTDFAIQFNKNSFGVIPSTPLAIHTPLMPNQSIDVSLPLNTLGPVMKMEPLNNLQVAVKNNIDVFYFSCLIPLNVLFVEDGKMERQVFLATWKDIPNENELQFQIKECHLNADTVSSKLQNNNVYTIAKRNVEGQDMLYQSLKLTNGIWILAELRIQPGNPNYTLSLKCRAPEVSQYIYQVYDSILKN

Compound | inhibition
CC(CCc1ccccc1)NC(C)C(O)c1ccc(O)cc1 (configuration not stated) | 2.09% (inactive)
NCCc1ccc(O)cc1 | 5.64% (inactive)
CC/C(=C\C=C\[C@@H]1C=C[C@@H]2CCC[C@H]2[C@@H]1C(=O)c1ccc[nH]1)[C@@H]1O[C@@H]([C@@H](C)C(=O)O)CC[C@@H]1C | 0.83% (inactive)
Cc1c2ccncc2c(C)c2c1[nH]c1ccccc12 | 5.87% (inactive)
CCC(COC(=O)c1cc(OC)c(OC)c(OC)c1)(c1ccccc1)N(C)C (configuration not stated) | -3.75% (inactive)
Clc1ccc(COC(Cn2ccnc2)c2ccc(Cl)cc2Cl)c(Cl)c1 (configuration not stated) | -8.06% (inactive)
COc1cc(/C=C2\C(=O)NC(=O)N(c3ccccc3)C2=O)c([N+](=O)[O-])cc1OC | 5.39% (inactive)
Nc1ccc([As](=O)(O)O)cc1 | -9.89% (inactive)
O=C1CSC2N1CCNC21CCCCC1 (configuration not stated) | 4.77% (inactive)
CC(=O)Nc1cc([As](=O)(O)O)ccc1O | -6.36% (inactive)
C[C@]12CCC(=O)C(O)=C1CC[C@@H]1[C@@H]2CC[C@]2(C)C(=O)CC[C@@H]12 | 0.25% (inactive)
C[C@]12CCC(=O)C=C1CC[C@@H]1[C@@H]2C(=O)C[C@]2(C)C(=O)CC[C@@H]12 | 0.49% (inactive)
CN1[C@@H]2CC[C@H]1CC(OC(=O)C1C=Nc3ccccc31)C2 (some centres not stated) | -15.4% (inactive)
CCCC(=O)OCC[N+](C)(C)C | 5.57% (inactive)
CC12CCC3C(CC=C4CC5(CCC43C)OCCO5)C1CCC2=O (configuration not stated) | -3.19% (inactive)
Cc1nc2ccccc2c(=O)n1-c1ccc(C(=O)O)cc1 | 34.5% (inactive)
c1ccc2c(c1)OCC(C1=NCCN1)O2 (configuration not stated) | -3.31% (inactive)
C[C@]12CC[C@@H]3c4ccc(O)c(O)c4CC[C@H]3[C@@H]1CC[C@@H]2O | 1.47% (inactive)
NCC(O)c1ccc(O)cc1 (configuration not stated) | -8.51% (inactive)
COc1ccc2c3c([nH]c2c1)C(C)=NCC3 | 10.6% (inactive)
CCCC(C)(COC(N)=O)COC(=O)NC(C)C (configuration not stated) | -2.17% (inactive)
c1cnc2c(c1)ccc1ncccc12 | -6.24% (inactive)
CC12CN3CC(c4ccccc4)(CN(C1)C31CCCCC1)C2=O | -0.95% (inactive)
C[C@H]1CCCC(=O)CCCCCc2cc(O)cc(O)c2C(=O)O1 | -10.7% (inactive)

Test system: not listed separately
Assay: yeast V-ATPase proton transport modulators, S. cerevisiae, pHLuorin, HTS validation (AID 504600);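 also: plate controls were DMSO for no effect and reference compound for full effect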
Conditions: S. cerevisiae pHLuorin cytosolic pH, at 10 µM, hits give high values

Compound | response
CC(CCc1ccccc1)NC(C)C(O)c1ccc(O)cc1 (configuration not stated) | 5.84% (inactive)
NCCc1ccc(O)cc1 | 5.09% (inactive)
CC/C(=C\C=C\[C@@H]1C=C[C@@H]2CCC[C@H]2[C@@H]1C(=O)c1ccc[nH]1)[C@@H]1O[C@@H]([C@@H](C)C(=O)O)CC[C@@H]1C | -0.4% (inactive)
Cc1c2ccncc2c(C)c2c1[nH]c1ccccc12 | -2.57% (inactive)
CCC(COC(=O)c1cc(OC)c(OC)c(OC)c1)(c1ccccc1)N(C)C (configuration not stated) | -2.48% (inactive)
Clc1ccc(COC(Cn2ccnc2)c2ccc(Cl)cc2Cl)c(Cl)c1 (configuration not stated) | 75% (active)
COc1cc(/C=C2\C(=O)NC(=O)N(c3ccccc3)C2=O)c([N+](=O)[O-])cc1OC | 3.62% (inactive)
Nc1ccc([As](=O)(O)O)cc1 | -3.63% (inactive)
O=C1CSC2N1CCNC21CCCCC1 (configuration not stated) | 2.26% (inactive)
CC(=O)Nc1cc([As](=O)(O)O)ccc1O | 1.26% (inactive)
C[C@]12CCC(=O)C(O)=C1CC[C@@H]1[C@@H]2CC[C@]2(C)C(=O)CC[C@@H]12 | -1.14% (inactive)
C[C@]12CCC(=O)C=C1CC[C@@H]1[C@@H]2C(=O)C[C@]2(C)C(=O)CC[C@@H]12 | -0.42% (inactive)
CN1[C@@H]2CC[C@H]1CC(OC(=O)C1C=Nc3ccccc31)C2 (some centres not stated) | -15% (inactive)
CCCC(=O)OCC[N+](C)(C)C | 5.81% (inactive)
CC12CCC3C(CC=C4CC5(CCC43C)OCCO5)C1CCC2=O (configuration not stated) | 0.24% (inactive)
Cc1nc2ccccc2c(=O)n1-c1ccc(C(=O)O)cc1 | -10.1% (inactive)
c1ccc2c(c1)OCC(C1=NCCN1)O2 (configuration not stated) | 3.01% (inactive)
C[C@]12CC[C@@H]3c4ccc(O)c(O)c4CC[C@H]3[C@@H]1CC[C@@H]2O | -0.32% (inactive)
NCC(O)c1ccc(O)cc1 (configuration not stated) | 2.02% (inactive)
COc1ccc2c3c([nH]c2c1)C(C)=NCC3 | -11.3% (inactive)
CCCC(C)(COC(N)=O)COC(=O)NC(C)C (configuration not stated) | 9.22% (inactive)
c1cnc2c(c1)ccc1ncccc12 | 21.4% (active)
CC12CN3CC(c4ccccc4)(CN(C1)C31CCCCC1)C2=O | 0.31% (inactive)
C[C@H]1CCCC(=O)CCCCCc2cc(O)cc(O)c2C(=O)O1 | 6% (inactive)

Test system: anti-desmoglein-3 scFv antibody binding to human DSG3
Assay: inhibitors of anti-DSG3 scFv binding to DSG3, pilot screen, biochemical, validation compound set, bead-based, flow cytometry (AID 588368;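 active = binding below the plate cutoff, the plate median minus 3 SD, with a reading above zero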;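 also: signal is the median channel fluorescence of bead-bound GFP antibody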)
Conditions: Protein G beads, DSG3-Fc, scFv-GFP binding, at 10 µM, hits give low values

Compound | binding (% of control)
CC(CCc1ccccc1)NC(C)C(O)c1ccc(O)cc1 (configuration not stated) | 95.4% (inactive)
NCCc1ccc(O)cc1 | 107% (inactive)
CC/C(=C\C=C\[C@@H]1C=C[C@@H]2CCC[C@H]2[C@@H]1C(=O)c1ccc[nH]1)[C@@H]1O[C@@H]([C@@H](C)C(=O)O)CC[C@@H]1C | 107% (inactive)
Cc1c2ccncc2c(C)c2c1[nH]c1ccccc12 | 180% (inactive)
CCC(COC(=O)c1cc(OC)c(OC)c(OC)c1)(c1ccccc1)N(C)C (configuration not stated) | 98.7% (inactive)
Clc1ccc(COC(Cn2ccnc2)c2ccc(Cl)cc2Cl)c(Cl)c1 (configuration not stated) | 104% (inactive)
COc1cc(/C=C2\C(=O)NC(=O)N(c3ccccc3)C2=O)c([N+](=O)[O-])cc1OC | 105% (inactive)
Nc1ccc([As](=O)(O)O)cc1 | 99.6% (inactive)
O=C1CSC2N1CCNC21CCCCC1 (configuration not stated) | 112% (inactive)
CC(=O)Nc1cc([As](=O)(O)O)ccc1O | 101% (inactive)
C[C@]12CCC(=O)C(O)=C1CC[C@@H]1[C@@H]2CC[C@]2(C)C(=O)CC[C@@H]12 | 110% (inactive)
C[C@]12CCC(=O)C=C1CC[C@@H]1[C@@H]2C(=O)C[C@]2(C)C(=O)CC[C@@H]12 | 99.9% (inactive)
CN1[C@@H]2CC[C@H]1CC(OC(=O)C1C=Nc3ccccc31)C2 (some centres not stated) | 93.3% (inactive)
CCCC(=O)OCC[N+](C)(C)C | 108% (inactive)
CC12CCC3C(CC=C4CC5(CCC43C)OCCO5)C1CCC2=O (configuration not stated) | 108% (inactive)
Cc1nc2ccccc2c(=O)n1-c1ccc(C(=O)O)cc1 | 101% (inactive)
c1ccc2c(c1)OCC(C1=NCCN1)O2 (configuration not stated) | 99.6% (inactive)
C[C@]12CC[C@@H]3c4ccc(O)c(O)c4CC[C@H]3[C@@H]1CC[C@@H]2O | 108% (inactive)
NCC(O)c1ccc(O)cc1 (configuration not stated) | 103% (inactive)
COc1ccc2c3c([nH]c2c1)C(C)=NCC3 | 172% (inactive)
CCCC(C)(COC(N)=O)COC(=O)NC(C)C (configuration not stated) | 101% (inactive)
c1cnc2c(c1)ccc1ncccc12 | 102% (inactive)
CC12CN3CC(c4ccccc4)(CN(C1)C31CCCCC1)C2=O | 99.5% (inactive)
C[C@H]1CCCC(=O)CCCCCc2cc(O)cc(O)c2C(=O)O1 | 106% (inactive)
